Source: PubChem BioAssay
Compounds with a hit are over-represented: about 3.5% of the library has one in this group of screens.
GPR151 activ – activators of human GPR151, primary screen, cell-based, PathHunter beta-arrestin, luminescence; G-protein coupled receptor 151 (Homo sapiens), Q8TDV0; PathHunter beta-arrestin GPR151 cells; activation, % at 11.2 µM; 1% of 650,000 active; AID 1508602, 2020; in the data active = activation above about 4.9%
FBW7 act – FBW7 E3 ligase activators, primary screen, biochemical, AlphaScreen, human | 0.13% of 650,000 active | AID 1259310, 2017 | F-box/WD repeat-containing protein 7 (Homo sapiens), Q969H0 | AlphaScreen FBW7–phospho-cyclin E peptide binding, activator screen | normalized activity (activation), % at 26.1 µM; in the data active = normalized activity above about 1.9%;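 note: purified mutant Fbw7 with reduced substrate affinity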
TEAD-YAP inh – TEAD-YAP interaction inhibition, primary screen, TEAD-YAP interaction inhibitor project, luminescence, HEK-TIYL cells. TEAD-Gal4/YAP UAS-luciferase luminescence. inhibition, % at 9.12 µM. 1.4% of 640,000 active; in the data active = inhibition above about 32%
MITF inh – MITF inhibitors, primary screen, biochemical, AlphaScreen, human; Microphthalmia-associated transcription factor (Homo sapiens), O75030; AlphaScreen MITF homodimerization, bead proximity signal; inhibition, % at 2.6 µM; 0.91% of 650,000 active; in the data active = inhibition above about 50%
Target sequence (O75030 whole entry, looked up): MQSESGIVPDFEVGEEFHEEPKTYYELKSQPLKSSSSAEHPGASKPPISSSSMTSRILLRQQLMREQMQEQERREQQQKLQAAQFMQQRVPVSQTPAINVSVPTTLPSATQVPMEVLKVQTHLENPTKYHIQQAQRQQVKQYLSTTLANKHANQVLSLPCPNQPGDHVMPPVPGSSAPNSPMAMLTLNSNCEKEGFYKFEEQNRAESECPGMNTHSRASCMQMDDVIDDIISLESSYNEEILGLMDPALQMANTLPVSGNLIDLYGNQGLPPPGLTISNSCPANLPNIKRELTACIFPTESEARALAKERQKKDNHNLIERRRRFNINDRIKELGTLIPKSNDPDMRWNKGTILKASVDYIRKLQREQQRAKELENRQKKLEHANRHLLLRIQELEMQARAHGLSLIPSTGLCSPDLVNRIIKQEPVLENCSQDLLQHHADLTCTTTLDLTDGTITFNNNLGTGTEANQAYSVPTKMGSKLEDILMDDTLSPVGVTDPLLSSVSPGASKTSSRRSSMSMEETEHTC
MITF confirm – MITF inhibitors, retest of hits, confirmation, biochemical, AlphaScreen, triplicate. 16% of 4,700 active. shares compounds with MITF inh. AlphaScreen MITF homodimerization, biotin/His-MITF beads. inhibition, % at 2.6 µM;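 active = inhibition above a cutoff derived from the DMSO control wells, cut at about 28% in these data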;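 note: inhibitors lower the bead chemiluminescence by keeping MITF from dimerizing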
AlphaScreen DR – AlphaScreen optical interference compounds, dose response, counter-screen, biochemical, HTS. shares compounds with MITF inh. AlphaScreen optical interference counterscreen, cell-free. IC50, µM. 6% of 480 active. AID 1259373, 2018; call rule not given here
AS interf ctr – AlphaScreen optical interference compounds, counter-screen for MITF inhibitor project, biochemical, triplicate. shares compounds with MITF inh. LysRS AlphaScreen counterscreen, signal interference. inhibition, % at 2.6 µM. 7.6% of 4,700 active. AID 1259376, 2018;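 active = inhibition above a cutoff derived from the DMSO control wells, cut at about 30% in these data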
Large screens that a line does not name were inactive (follow-up assays come after a bar, where shown).

Fc1ccc(Nc2ccn3ncc(-c4ccsc4)c3n2)cc1Cl	FBW7 act 2.0
COc1cccc(/C=N/NS(=O)(=O)c2ccc(C)cc2)c1	MITF inh 77 | MITF confirm inactive | AS interf ctr inactive
Fc1ccc2c(c1)nc(NCCc1ccccc1)c1nccn12	none
COc1ccc(CCC(=O)N2CCC(Cn3c(C)nc4ccccc43)CC2)cc1	MITF inh 78 | MITF confirm inactive | AS interf ctr inactive
O=C(c1ccccc1)N1CCN(C2CS(=O)(=O)CC2O)CC1 (stereo not given)	MITF inh 80.8 | MITF confirm inactive | AS interf ctr inactive
CCN1CCN(CCOc2ccc(C#N)cc2)CC1	MITF inh 54 | MITF confirm inactive | AS interf ctr inactive
C/C(=N/NC(=O)c1cncc(Br)c1)c1ccc(Cl)cc1	none
COc1cc(OC)c(OC)cc1CN1CCN(C2CCN(Cc3ccccc3)CC2)CC1	MITF inh 58.5 | MITF confirm inactive | AS interf ctr inactive
CCOC(=O)c1c(-c2ccc(C)o2)csc1NC(=O)CN1CCCCC1C (stereo not given)	MITF inh 57 | MITF confirm inactive | AS interf ctr 39
CCc1ccc(C(=O)CSc2nc3sc(C)c(C)c3c(=O)[nH]2)cc1	none
CCOc1ccccc1CN(CCc1ccc2c(c1)OCO2)Cc1cccnc1	MITF inh 78 | MITF confirm inactive | AS interf ctr inactive
O=C1NC(=O)C(=Cc2ccccc2I)C(=O)N1	MITF inh 55 | MITF confirm inactive | AS interf ctr inactive
Nc1ccc2oc(-c3ccc(F)cc3)nc2c1	none
CC1=NN(c2nc3ccccc3s2)C(=O)/C1=C\c1ccc(N2CCOCC2)cc1	none
COC(=O)c1cccc2c1NC(c1ccc(Br)cc1)C1CC=CC21 (stereo not given)	none
CCCC(=O)Nc1ccc(Br)c(C)n1	none
Cc1ccc(Nc2nc(-c3ccccn3)cs2)c(C)c1	TEAD-YAP inh 57, MITF inh 51 | MITF confirm inactive | AS interf ctr 39
O=C(c1ccco1)N1CCN(Cc2ccccc2[N+](=O)[O-])CC1	MITF inh 76 | MITF confirm inactive | AS interf ctr inactive
CN(C)[C@@H]1C(=O)C(C(=O)NCN2CCCC2)=C(O)[C@@]2(O)C(=O)C3=C(O)c4c(O)cccc4[C@@](C)(O)C3CC12 (stereo not given in full)	MITF inh 72 | MITF confirm 78 | AlphaScreen DR inactive | AS interf ctr inactive
COc1cc(Br)c(Nc2nc(-c3c(C)nc4sccn34)cs2)c(Br)c1	none
CCCC(CCC)c1nc2ccncc2[nH]1	MITF inh 52 | MITF confirm inactive | AS interf ctr inactive
CCn1c(=O)c2c(nc3n(CC)c(C)cn23)n(C)c1=O	none
COc1cccc(NC(=O)CSc2nc3ccccc3c3nc(-c4ccc([N+](=O)[O-])cc4)nn23)c1	none
C=CCc1ccccc1OCCCNCCOC	MITF inh 59 | MITF confirm inactive | AS interf ctr inactive
Cc1ccc(OCCN2CCCCC2)c([N+](=O)[O-])c1	MITF inh 64.1 | MITF confirm inactive | AS interf ctr inactive
COc1cc(OC)c(OC)cc1CN1CCN(Cc2ccc(OC)c(OC)c2OC)CC1	MITF inh 58.8 | MITF confirm inactive | AS interf ctr inactive
CCOc1ccccc1OCCOCCN1CCN(Cc2ccccc2)CC1	MITF inh 85 | MITF confirm inactive | AS interf ctr inactive
CC(=O)c1ccc(C(=O)Nc2nccs2)cc1	none
C=CCOc1nc(NC(C)C)nc(NC(C)C)n1	none
